Screening results deposited in PubChem by Broad Institute.
Hits are enriched below; roughly 2.8% of the tested compounds scored in any of these assays.
Shn3 inh set2: inhibitors of Schnurri-3 3'UTR reporter in osteoblasts. Clone20 osteoblast Shn3 3'UTR firefly luciferase, 24 h. inhibition, % at 12.5 µM. actives 0.52% (n = 360,000);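 active = mean inhibition of at least 75% with every replicate also reaching 75%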
HIV Env fusion: inhibitors of HIV Env-mediated cell fusion; HeLa-JRFL Env/CEM21 cell fusion, luciferase; inhibition, % at 12.3 µM; actives 1.1% (n = 360,000);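 active = mean replicate inhibition score of at least 50 and every replicate individually at or above 50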
PAX8 inh HTS: inhibitors of PAX8 transcriptional activity in RMG-I cells; inhibition, % at 12.6 µM; RMG-I TPO-luciferase reporter, SteadyGlo, 24 h; actives 1.2% (n = 360,000);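 active = mean replicate inhibition at least 60% with every replicate also reaching 60%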;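 note: luciferase light reporting Pax8 driven TPO promoter activity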
N-glyco inh: N-linked glycosylation inhibition; D54 ERlucT glycosylation luciferase reporter, 24 h; percent of 100 nM tunicamycin response; reporter increase, % at 12.5 µM; actives 0.23% (n = 360,000);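 active = mean luciferase reporter signal, scaled so untreated is 0 and the glycosylation-blocking control 100, at or above a set limit in every replicate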;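 note: luciferase carries N-glycosylation sites so blocking glycosylation raises the light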
EBV LMP1 NFkB: reduces LMP1-driven NF-kappaB luciferase signal; LMP1-induced NF-kappaB luciferase reporter cells, luminescence; inhibition, % at 12.5 µM; actives 0.69% (n = 350,000); AID 504558; in the data active = inhibition above about 41%
NSD2 inh: blocks human histone methyltransferase NSD2; NSD2 peptide methylation, AlphaScreen, 120 min; inhibition, % at 12.5 µM; actives 0.54% (n = 310,000); AID 743445; in the data active = inhibition above about 50%
Numbers stand for hits; n = inactive; u = inconclusive; x = no result shown.

SMILES	Shn3 inh set2	HIV Env fusion	PAX8 inh HTS	N-glyco inh	EBV LMP1 NFkB	NSD2 inh
C[C@@H]1CN([C@H](C)CO)C(=O)c2cc(NC(=O)Nc3ccc(C(F)(F)F)cc3)ccc2O[C@@H](C)CCCCO[C@H]1CN(C)C(=O)NC1CCCCC1	x	n	96	x	x	x
S=c1nc[nH]c2c1[nH]c1ccc(Cl)cc12	n	69	n	n	n	n
Cc1cc(C(=O)Nc2cccc3c2O[C@@H](CN(C)S(=O)(=O)c2ccc(Cl)cc2)[C@H](C)CN([C@@H](C)CO)C3=O)n(C)n1	x	n	n	x	x	x
O=C(c1ccncc1)N1CC[C@@H]2[C@@H](CO)Nc3ccc(C4=CCCCC4)cc3[C@@H]21	x	x	n	x	x	x
CCOC(=O)c1sc2ccccc2c1OC(=O)c1ccccc1OC	n	n	60.2	n	n	n
CC=Cc1ccc2n(c1=O)C[C@@H]1[C@@H](CO)[C@H](C(=O)N3CCN(C)CC3)N(Cc3ccccc3F)[C@H]21 (mixture of isomers)	x	x	n	x	x	x
C[C@H](CO)N1C[C@H](C)[C@@H](CN(C)Cc2ccccc2)Oc2ccc(NC(=O)Cc3cn(C)c4ccccc34)cc2CC1=O	x	n	n	x	x	x
Cc1cc(C(=O)COC(=O)c2n[nH]c3ccccc23)c(C)n1CC1CCCO1 (stereo not drawn)	n	x	x	n	n	n
CN(Cc1ccc(OCC(O)CN2CCCCC2)cc1)Cc1ccnc2ccccc12 (stereo not drawn)	87	n	n	n	n	n
O=[N+]([O-])c1cccc(/C=N/Nc2cc(Cl)nc(-c3ccccc3)n2)c1	n	x	x	n	n	n
Cc1cc(C(=O)CCl)c(C)n1CCc1ccccc1	x	n	n	x	x	n
O=S(=O)(c1ccc(N=C2NN=C(c3cc(F)ccc3F)CS2)cc1)N1CCOCC1	n	u	90	n	n	x
CN(C)CC(=O)Nc1ccc2c(c1)[C@H]1C[C@H](CC(=O)NCc3ccccc3F)O[C@H](CO)[C@H]1O2	x	n	n	x	x	x
CCOc1cc(/C=N/NC(=O)c2ccccc2OCc2ccc(F)cc2)ccc1O	n	n	n	n	n	n
CC(C)NC(=O)N(C)C[C@H]1Oc2cc(-c3cccnc3)ccc2S(=O)(=O)N([C@H](C)CO)C[C@@H]1C	x	n	x	x	x	x
CCC(=O)N1CC2(C1)[C@@H](c1ccccc1)[C@@H](CO)N2C(=O)NC(C)C	x	x	n	x	x	x
Cc1cccc(OCc2nc(-c3cccnc3)no2)c1	n	x	92	n	n	n
O=C1C(=O)c2ccccc2C(O)=C1CCCCl	n	x	x	n	n	105.6
O=C(Nc1ccc(N2CCOCC2)c(S(=O)(=O)Nc2ccccc2Cl)c1)c1ccc(F)cc1	n	n	n	n	n	n
O=C(NC1CCCCC1)C(c1ccc(F)cc1)N(Cc1ccco1)C(=O)CN1C(=O)c2ccccc2S1(=O)=O (stereo not drawn)	n	x	102.3	n	n	n
O=C(C1CCC1)N1CC2(C1)[C@@H](c1ccccc1)[C@H](CO)N2C(=O)c1ccccn1	x	x	n	x	x	x
C[C@H](CO)N1C[C@H](C)[C@@H](CN(C)S(=O)(=O)c2ccccc2)OCCCC[C@H](C)Oc2ccc(NC(=O)Nc3ccc(C(F)(F)F)cc3)cc2C1=O	x	n	69.7	x	x	x
CCCc1nnc(NC(=O)CCS(=O)(=O)c2ccccc2)s1	n	n	78.0	n	n	n
O=C(CN1C(=O)CSc2cc(S(=O)(=O)N3CCCCCC3)ccc21)NCCc1ccccc1	n	x	x	n	n	n
COc1ccccc1-c1ccc2c(c1)C(C)(Cc1ccc(Cl)c(Cl)c1)C(=O)N2 (stereo not drawn)	n	99.8	n	n	x	n
CC/C(=C\C1CCCCC1)C(NP(=O)(c1ccccc1)c1ccccc1)c1ccccc1 (stereo not drawn)	n	107	n	n	n	x
COc1ccc(NC(=O)N(C)C[C@@H]2Oc3ccc(NC(=O)Nc4cccc5ccccc45)cc3CC(=O)N([C@@H](C)CO)C[C@H]2C)cc1	x	n	n	x	x	x
COc1cc(C(=O)Nc2cccc(C(=O)Nc3cc(C)ccn3)c2)cc(OC)c1OC	x	x	x	x	x	n
C[N+]1(C)CCC(=C2c3ccccc3CC(=O)c3sccc32)CC1	n	63.8	n	n	n	x
Cn1cnc([N+](=O)[O-])c1S(=O)(=O)Oc1ccc(Cl)cc1	93	n	110	n	n	n
